The source of these data is PubChem BioAssay (EPA / NIEHS).

Where “and” joins values, the source holds several entries; their conditions need not be identical. Equal entries are not always repeated. Inconclusive results are not listed. Where a structure was tested more than once in an assay, its records may differ in their call. Calls of active or inactive are those of the source. Rule for the calls: active = hit-call score of the fitted dose curve at least 0.9, where 1 is the maximum; inconclusive = response in the unintended direction; inactive = score below 0.9.

One assay concerns NCBI gene 100848466. Description: NVS_NR_bPR: NovaScreen (NVS) Nuclear Receptor Binding Assay for bovine Progextron Receptor (PR) (AID 2283343).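 For AC50: actives lower bound radioligand signal below DMSO meaning displacement of the label.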 The method in brief:
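Competitive radioligand binding with membranes from bovine uterus, scintillation read-out at 18 h post-dose. Compounds first tested in duplicate at 25 uM, then actives in concentration series; loss-of-signal relative to DMSO.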

Assay [1] deals with bovine Estrogen Receptor (ER), ESR1 (gene 407238) (UniProt P49884). Description: NVS_NR_bER: NovaScreen (NVS) Nuclear Receptor Binding Assay for bovine Estrogen Receptor (ER) (AID 2283345).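 Note: actives lower the bound radioligand count which means they displace the ER ligand.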 The method in brief: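 Cell-free radioligand binding with bovine uterine membrane extracts, read 18 hours after dosing by scintillation counting. Loss of signal versus DMSO baseline indicates displacement. Primary screen run in duplicate at 25 uM, actives followed in concentration series.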
Sequence of bovine Estrogen Receptor (ER), ESR1 (gene 407238) (P49884 whole entry, looked up): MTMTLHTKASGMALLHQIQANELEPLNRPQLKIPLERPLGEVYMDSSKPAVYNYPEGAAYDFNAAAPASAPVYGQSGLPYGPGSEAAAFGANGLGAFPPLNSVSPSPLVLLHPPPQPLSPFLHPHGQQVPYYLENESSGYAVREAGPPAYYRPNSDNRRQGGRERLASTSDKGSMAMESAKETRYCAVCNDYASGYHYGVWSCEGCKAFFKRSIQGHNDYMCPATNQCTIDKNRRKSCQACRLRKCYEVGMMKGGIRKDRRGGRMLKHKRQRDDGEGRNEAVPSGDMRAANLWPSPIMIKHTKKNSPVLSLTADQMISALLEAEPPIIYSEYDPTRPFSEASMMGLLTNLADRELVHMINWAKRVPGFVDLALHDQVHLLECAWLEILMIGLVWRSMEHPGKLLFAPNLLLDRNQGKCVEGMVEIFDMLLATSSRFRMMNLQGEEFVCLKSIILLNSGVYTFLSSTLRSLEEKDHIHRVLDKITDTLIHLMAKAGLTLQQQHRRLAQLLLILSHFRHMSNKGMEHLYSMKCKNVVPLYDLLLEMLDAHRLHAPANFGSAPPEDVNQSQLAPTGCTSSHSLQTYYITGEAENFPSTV

Assay [2] has as its target Estrogen receptor beta (Homo sapiens) (UniProt Q92731). Description: OT_ER_ERbERb_0480: Odyssey Thera (OT) 8-hour HEK293T Protein-Complementation Assay for Estrogen Receptor-beta/-beta Homodimer (AID 2283357).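 Note: active means signal gain over DMSO baseline.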 The method in brief: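 ER-beta LBD homodimer PCA stably expressed in HEK293T; 8 h compound exposure, then formaldehyde fixation and Draq5 staining. Gain in nuclear/cytoplasmic fluorescence intensity versus DMSO vehicle, read on laser scanning cytometer.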

For a further assay, the target named is PGR (gene 5241) (UniProt P06401). Description: NVS_NR_hPR: NovaScreen (NVS) Nuclear Receptor Binding Assay for human Progestron Receptor (PR) (AID 2283360).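 Note: active means loss of bound radioligand signal versus DMSO baseline.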 The method in brief: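 Radioligand competition binding on receptor extracted from T47D cells, read by scintillation counting 18 h after dosing. Loss of signal versus DMSO; primary screen in duplicate at 25 uM, actives followed in concentration series.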

In assay [3] the target is chimpanzee Androgen Receptor (AR), AR (gene 747460) (UniProt O97775). As to the kind of experiment: NVS_NR_cAR: NovaScreen (NVS) Nuclear Receptor Binding Assay for chimpanzee Androgen Receptor (AR) (AID 2283346).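 Note: radioligand displacement from AR measured by scintillation counting in a cell-free assay; a loss of bound radioligand signal versus DMSO counts as binding.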 The method in brief: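 Cell-free competition binding with insect-cell (Sf9/Sf21) extracted chimpanzee AR; scintillation signal from lysate at 72 h. Screened in duplicate at 25 uM, then concentration-response for actives; fitting relative to DMSO.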
Sequence of chimpanzee Androgen Receptor (AR), AR (gene 747460) (O97775 whole entry, looked up): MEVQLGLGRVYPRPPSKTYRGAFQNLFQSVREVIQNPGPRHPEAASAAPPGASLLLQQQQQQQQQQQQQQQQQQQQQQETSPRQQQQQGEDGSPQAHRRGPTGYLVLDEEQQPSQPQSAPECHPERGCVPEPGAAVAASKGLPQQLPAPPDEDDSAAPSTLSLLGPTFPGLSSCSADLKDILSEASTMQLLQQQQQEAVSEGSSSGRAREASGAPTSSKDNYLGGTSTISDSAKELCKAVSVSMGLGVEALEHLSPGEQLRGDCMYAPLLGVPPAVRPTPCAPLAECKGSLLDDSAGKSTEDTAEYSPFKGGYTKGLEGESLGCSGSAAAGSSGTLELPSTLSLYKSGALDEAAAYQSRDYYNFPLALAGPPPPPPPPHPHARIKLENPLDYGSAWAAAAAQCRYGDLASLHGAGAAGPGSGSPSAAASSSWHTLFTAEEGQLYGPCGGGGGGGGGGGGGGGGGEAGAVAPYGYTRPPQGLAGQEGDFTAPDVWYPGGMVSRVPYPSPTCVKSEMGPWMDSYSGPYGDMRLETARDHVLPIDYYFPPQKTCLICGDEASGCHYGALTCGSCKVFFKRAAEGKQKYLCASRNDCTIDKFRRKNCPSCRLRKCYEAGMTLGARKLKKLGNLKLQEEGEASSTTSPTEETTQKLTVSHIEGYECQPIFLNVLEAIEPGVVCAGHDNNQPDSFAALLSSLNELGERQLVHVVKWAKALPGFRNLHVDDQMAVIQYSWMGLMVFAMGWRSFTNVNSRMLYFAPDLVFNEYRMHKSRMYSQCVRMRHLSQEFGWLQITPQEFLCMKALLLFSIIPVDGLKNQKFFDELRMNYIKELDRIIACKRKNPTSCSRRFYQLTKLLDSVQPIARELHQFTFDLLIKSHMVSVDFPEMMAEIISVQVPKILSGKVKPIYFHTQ

In assay [4] the target is Estrogen receptor (Homo sapiens) (UniProt P03372). As to the kind of experiment: OT_ER_ERaERa_1440: Odyssey Thera (OT) 24-hour HEK293T Protein-Complementation Assay for Estrogen Receptor-alpha/-alpha Homodimer (AID 2283349).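 Note: hits raise fluorescence above DMSO for agonists and antagonists alike.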 The method in brief: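 HEK293T, stable ERα LBD (aa 310-547) homodimer PCA; 24 h compound exposure; mean fluorescence intensity (nuclear for agonists, nuclear plus cytoplasmic for antagonists) vs vehicle; positive fitting direction, DMSO baseline.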
Sequence of Estrogen receptor (Homo sapiens) (P03372 whole entry, looked up, the tested form may be a part): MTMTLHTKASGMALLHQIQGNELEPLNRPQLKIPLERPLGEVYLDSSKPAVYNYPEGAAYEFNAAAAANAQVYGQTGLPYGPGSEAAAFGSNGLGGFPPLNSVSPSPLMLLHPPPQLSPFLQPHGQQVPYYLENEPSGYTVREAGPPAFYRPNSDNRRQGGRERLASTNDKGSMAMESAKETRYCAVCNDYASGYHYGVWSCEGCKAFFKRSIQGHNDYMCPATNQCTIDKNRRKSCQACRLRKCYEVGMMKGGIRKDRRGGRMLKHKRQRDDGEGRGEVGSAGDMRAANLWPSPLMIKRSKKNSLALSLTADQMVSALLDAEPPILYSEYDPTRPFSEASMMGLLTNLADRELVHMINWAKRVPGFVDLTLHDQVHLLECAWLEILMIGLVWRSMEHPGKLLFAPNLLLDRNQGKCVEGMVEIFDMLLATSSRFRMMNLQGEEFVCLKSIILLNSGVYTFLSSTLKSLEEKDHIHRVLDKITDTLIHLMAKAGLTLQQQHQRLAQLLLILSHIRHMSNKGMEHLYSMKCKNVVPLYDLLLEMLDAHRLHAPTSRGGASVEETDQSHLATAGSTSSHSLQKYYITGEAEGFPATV

Assay [5] has the same target. As to the kind of experiment: OT_ER_ERaERa_0480: Odyssey Thera (OT) 8-hour HEK293T Protein-Complementation Assay for Estrogen Receptor-alpha/-alpha Homodimer (AID 2283351).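 Note: rise in fluorescence from reassembled reporter fragments on ERα LBD homodimer in nucleus or whole cell.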 The method in brief: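 Cells were treated for 8 hours, then imaged on a laser scanning plate cytometer. Complementation of reporter fragments fused to the human ERα ligand-binding domain (residues 310-547) in HEK293T gave fluorescence, and gain of signal over vehicle was fitted.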

Assay [6] concerns the target rat Mineralocorticoid Receptor (MR), Nr3c2 (gene 25672) (UniProt P22199). Description: NVS_NR_rMR: NovaScreen (NVS) Nuclear Receptor Binding Assay for rat Mineralocorticoid Receptor (MR) (AID 2283355). The method in brief: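 Primary HTS ran in duplicate at a single 25 uM concentration, with concentration-series follow-up for actives. Receptor source: adrenalectomized rat brain supernatant, cell-free. Radioligand displacement read by scintillation at 24 h, relative to DMSO baseline.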

Assay [7] has as its target Androgen Receptor/SRC-1 Co-activator, AR (gene 367) (UniProt P10275). Description: OT_AR_ARSRC1_0960: Odyssey Thera (OT) 16-hour HEK293T Protein-Complementation Assay for Androgen Receptor/SRC-1 Co-activator (AID 2283353).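 Note: actives raise the signal above DMSO so potency reflects increased AR and SRC-1 complex.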 The method in brief:
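Stable HEK293T line carries AR and SRC-1 each linked to a Venus fragment; chemicals are applied for 16 h, cells imaged at two wavelengths, and the 488 nm nucleus/cytoplasm ratio is taken as the signal, rising relative to DMSO.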

Assay [8] has the same target. Description: OT_AR_ARSRC1_0480: Odyssey Thera (OT) 8-hour HEK293T Protein-Complementation Assay for Androgen Receptor/SRC-1 Co-activator (AID 2283354).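 Note: hits raise the complementation signal above DMSO so AC50 marks enhancers.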 The method in brief: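 Reconstituted split-Venus YFP signal from AR–SRC-1 interaction, read by imaging 8 h post-dose in stable HEK293T lines. The 488 nm nucleus-to-cytoplasm ratio (≥400 cells/image) was fitted upward against DMSO.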

Assay [9] concerns the target human Peroxisome Proliferator-activated Receptor alpha (PPARa), PPARA (gene 5465) (UniProt Q07869). As to the kind of experiment: NVS_NR_hPPARa: NovaScreen (NVS) Nuclear Receptor Binding Assay for human Peroxisome Proliferator-activated Receptor alpha (PPARa) (AID 2283359).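 Note: activity means loss of TR-FRET signal versus DMSO baseline.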 The method in brief:
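Loss of TR-FRET binding signal relative to DMSO was measured 1 h after chemical addition to extracted receptor protein. Chemicals were first tested in duplicate at 25 uM, and actives were followed up in concentration series.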

In assay [10] the target is T1, Estrogen receptor (Homo sapiens) + Estrogen receptor beta (Homo sapiens) (UniProt P03372+Q92731). As to the kind of experiment: OT_ER_ERaERb_0480: Odyssey Thera (OT) 8-hour HEK293T Protein-Complementation Assay for Estrogen Receptor-alpha/-beta Heterodimer (AID 2283352). The method in brief:
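Increase in mean fluorescence intensity, measured by laser scanning plate cytometry, reported ER-alpha/ER-beta LBD complementation in HEK293T cells after 8 h chemical exposure. DMSO served as baseline; basal signal is low, punctate and cytoplasmic.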

Assay [11] deals with T1, Estrogen receptor (Homo sapiens) + Estrogen receptor beta (Homo sapiens). As to the kind of experiment: OT_ER_ERaERb_1440: Odyssey Thera (OT) 24-hour HEK293T Protein-Complementation Assay for Estrogen Receptor-alpha/-beta Homodimer (AID 2283356).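 Note: heteromer of ER alpha and ER beta binding domains; hits raise reporter fluorescence and both agonists and antagonists give an increase.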 The method in brief:
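Heterodimerisation of ERα (aa 310-547) and ERβ (aa 263-489) ligand binding domains was tracked as fluorescence gain in stably transfected HEK293T cells following 24 h dosing, normalised to DMSO controls.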

Assay [12] concerns guinea pig Histamine Receptor (H2), gene 100729734. As to the kind of experiment: NVS_GPCR_gH2: NovaScreen (NVS) G Protein-Coupled Receptor Assay for guinea pig Histamine Receptor (H2) (AID 2283342). The method in brief: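 Guinea pig striatal membrane preparation with specific radioligand; bound counts measured by filtration and scintillation 1 h post-dosing, DMSO as baseline. Chemicals passing a 25 uM duplicate screen were titrated to a 50 uM maximum.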

A word on the AC50: it is the concentration at which the activity in the assay is half-maximal.

Sequence of Androgen Receptor/SRC-1 Co-activator, AR (gene 367) (P10275 whole entry, looked up, the tested form may be a part): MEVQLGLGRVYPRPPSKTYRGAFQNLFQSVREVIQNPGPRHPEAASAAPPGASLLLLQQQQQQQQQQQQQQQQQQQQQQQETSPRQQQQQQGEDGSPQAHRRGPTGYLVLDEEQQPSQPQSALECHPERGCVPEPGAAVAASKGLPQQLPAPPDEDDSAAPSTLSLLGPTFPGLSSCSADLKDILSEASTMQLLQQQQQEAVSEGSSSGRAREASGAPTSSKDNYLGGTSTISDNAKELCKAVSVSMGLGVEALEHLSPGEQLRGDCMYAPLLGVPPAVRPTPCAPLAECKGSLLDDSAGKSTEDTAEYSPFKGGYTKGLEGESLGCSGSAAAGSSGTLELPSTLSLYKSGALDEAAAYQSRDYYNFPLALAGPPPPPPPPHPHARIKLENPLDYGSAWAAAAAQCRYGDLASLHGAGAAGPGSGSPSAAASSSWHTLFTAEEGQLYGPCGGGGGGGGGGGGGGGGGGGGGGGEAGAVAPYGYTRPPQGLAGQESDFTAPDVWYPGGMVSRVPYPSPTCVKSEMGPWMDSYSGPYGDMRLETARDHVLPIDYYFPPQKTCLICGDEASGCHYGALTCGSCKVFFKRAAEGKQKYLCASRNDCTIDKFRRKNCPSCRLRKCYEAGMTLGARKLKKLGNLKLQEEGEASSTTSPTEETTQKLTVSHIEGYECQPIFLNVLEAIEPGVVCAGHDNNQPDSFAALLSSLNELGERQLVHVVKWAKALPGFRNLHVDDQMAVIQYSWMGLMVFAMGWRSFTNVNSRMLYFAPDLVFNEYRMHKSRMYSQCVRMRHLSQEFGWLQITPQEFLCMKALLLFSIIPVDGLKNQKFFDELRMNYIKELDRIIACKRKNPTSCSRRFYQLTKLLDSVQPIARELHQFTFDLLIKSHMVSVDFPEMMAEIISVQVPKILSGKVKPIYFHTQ
T1 sequence (P03372 whole entry, looked up, the tested form may be a part): as the sequence (P03372 whole entry, looked up, the tested form may be a part) above
T1 sequence (Q92731 whole entry, looked up, the tested form may be a part): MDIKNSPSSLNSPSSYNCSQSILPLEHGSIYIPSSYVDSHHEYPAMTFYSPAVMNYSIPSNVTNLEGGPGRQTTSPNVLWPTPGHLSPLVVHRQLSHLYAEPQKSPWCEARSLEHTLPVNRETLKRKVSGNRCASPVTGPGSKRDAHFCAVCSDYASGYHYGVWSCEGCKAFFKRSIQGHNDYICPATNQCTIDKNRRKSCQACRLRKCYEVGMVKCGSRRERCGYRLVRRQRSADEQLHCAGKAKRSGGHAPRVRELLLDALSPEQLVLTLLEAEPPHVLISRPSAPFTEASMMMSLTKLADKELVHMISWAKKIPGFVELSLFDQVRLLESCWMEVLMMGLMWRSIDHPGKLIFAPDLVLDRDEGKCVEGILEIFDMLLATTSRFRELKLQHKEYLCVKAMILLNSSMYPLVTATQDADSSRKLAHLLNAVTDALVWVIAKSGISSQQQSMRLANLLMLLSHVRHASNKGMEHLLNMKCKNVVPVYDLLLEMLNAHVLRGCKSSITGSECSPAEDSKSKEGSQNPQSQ
Sequence of Estrogen receptor beta (Homo sapiens) (Q92731 whole entry, looked up, the tested form may be a part): as above

In the case of `ClCC(Cl)CCl`, the molecule was called inactive (in the assay on NCBI gene 100848466; in assay [1]).
Turning to `C[C@]12CCC(=O)C[C@@H]1CC[C@@H]1[C@@H]2CC[C@]2(C)[C@@H](O)CC[C@@H]12`, the molecule was classed as inactive (with NCBI gene 100848466; in assay [2]). In addition, the AC50 in assay [2] was 6.23 µM (active) and 10.7 µM (active) and 5.44 µM (active); with PGR (gene 5241) it was 0.366 µM (active).
Take `O=C(OC1CCCCC1)c1ccccc1C(=O)OC1CCCCC1`: the outcome in assay [1], in assay [3] and in assay [6] was inactive. In addition, the figures for the AC50 in assay [4] and in assay [5] were 23.9 µM (active) and 35 µM (active), respectively.
As to `COP(=O)(OC)O/C(=C\Cl)c1cc(Cl)c(Cl)cc1Cl`, the molecule was called inactive in assay [1], in assay [4], in assay [5], in [8] and in assay [9]. In addition, the concentration at half-maximal activity (AC50) in [7] was 67.5 µM (active).
Consider `CCOP(=S)(OCC)Oc1nc(Cl)c(Cl)cc1Cl`, for which the outcome in [1] was inactive. The concentration at half-maximal activity (AC50) was 70.6 µM (active) in assay [4]; 71.3 µM (active) in [5]; 50 µM (active) in assay [10]; 78.9 µM (active) in assay [8]; 61.5 µM (active) in assay [11]; 58.9 µM (active) in [2].
Consider `CCOC(=O)/C=C(C)/C=C/C[C@@H](C)CCCC(C)C`, for which the result in [1] was inactive.
For the molecule `O=S(=O)(c1ccc(Cl)cc1)c1ccc(Cl)cc1`, the molecule was called inactive in assay [1], in assay [4], in assay [5], in assay [10], in assay [11] and in [2].
Take `CCC(=O)C(CC(C)N(C)C)(c1ccccc1)c1ccccc1` (centres undefined): the AC50 in [12] was 4.02 µM (active). Besides, the call in assay [4], in [5], in [10], in [7], in assay [11] and in assay [2] was inactive.
As to `O=C(O)C(F)(F)C(F)(F)C(F)(F)C(F)(F)C(F)(F)C(F)(F)C(F)(F)C(F)(F)C(F)(F)C(F)(F)F`, the AC50 in the assay on NCBI gene 100848466 was 23.1 µM (active). Moreover, the molecule was classed as inactive in assay [2].
As to `CCC[CH2][Sn]([CH2]CCC)([CH2]CCC)[O]C(=O)c1ccccc1`, the outcome in assay [1], in [4] and in assay [5] was inactive. In addition, the AC50 in assay [3] is 9.94 µM (active).
